Test [1] in a line: Nuclear factor erythroid 2-related factor 2/antioxidant responsive element (Nrf2/ARE) small molecule agonists: qHTS cell viability counter screen in human keratinocytes (AID 1919968; active means well fitted curve in the direction sought with a large enough effect in the repeat runs; an effect the other way counts as inactive or inconclusive; further: nearly all actives have a fitted effect of over 55% in size; further: potency means the concentration at half of the fitted maximal effect). The essentials:
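Stably transfected HaCaT (KeratinoSens), 1,500/well. Test agents in DMSO were applied for 23 h, 37 C/5% CO2. CellTiter-Fluor was incubated 1 h before the fluorescence read.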
Background: qHTS replaces the single test concentration by a dilution series.

Test [2] is described as follows: Nuclear factor erythroid 2-related factor 2/antioxidant responsive element (Nrf2/ARE) small molecule agonists: luciferase reporter gene qHTS assay in human keratinocytes (AID 1919969). Further: nearly all actives have a fitted effect of over 35% in size. Further: potency means the concentration at half of the fitted maximal effect.
Test [3] concerns the target Gonadotropin-releasing hormone receptor (Homo sapiens) (UniProt P30968). The test is described as follows: Human gonadotropin-releasing hormone receptor (GnRHR) small molecule agonists, calcium flux assay in GnRHR-HEK293 cells (AID 1920063). Further: nearly all actives have a fitted effect of over 35% in size. Further: potency means the concentration at half of the fitted maximal effect. The essentials: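 Stable human GnRHR HEK293 line. 18 h plating, then calcium dye for 1 h at 37 C. Agonist-mode compound addition from DMSO stocks; fluorescence monitored 3 min.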
(Calcium flux is commonly read through the fluorescence of an indicator in the cells.)

Test [4] deals with KiSS-1 receptor (Homo sapiens) (UniProt Q969F8). The test is described as follows: Human kisspeptin (KISS1R) small molecule agonists, calcium flux assay in KISS1R-HEK293 cells (AID 1920064; active means well fitted curve in the direction sought with a large enough effect in the repeat runs; an effect the other way counts as inactive or inconclusive; further: potency means the concentration at half of the fitted maximal effect). The essentials: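 After overnight (18 h) culture at 37 C/5% CO2, human KISS1R-HEK293 cells received calcium dye for 1 h, then test compound; emission at 540 nm (excitation 480 nm) was tracked for 3 min.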

The nature of test [5]: G protein-coupled receptor (GPCR) small molecule agonists, calcium flux assay: HEK293 wild type cell line counter screen (AID 1920065). Further: potency means the concentration at half of the fitted maximal effect. The essentials:
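Following 18 h incubation at 37 C/5% CO2, plates got calcium dye for 1 h; compounds, ATP or DMSO were then pinned in and fluorescence followed kinetically (480/540 nm).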

The nature of test [6]: p53 small molecule agonists, cell-based qHTS assay with human liver microsomes (AID 1963577). The method, boiled down:
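p53RE-bla cells, 4,000/well, compound added after 5 h, with human liver microsomes 0.5 mg/mL and NADPH 0.5 mg/mL final; 16 h at 37 C, then LiveBLAzer 2 h RT, fluorescence.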

Test [7] is described as follows: p53 small molecule agonists, cell-based qHTS assay with rat liver microsomes (AID 1963578). The method, boiled down:
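p53RE-bla cells, 4,000/well, pre-incubated 5 h, then given compounds plus rat liver microsomes (0.5 mg/mL final) and NADPH (0.5 mg/mL final). Incubation 16 h at 37 C; beta-lactamase reporter read by LiveBLAzer fluorescence after 2 h at room temperature.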

Test [8] can be described thus: p53 small molecule agonists, cell-based qHTS assay with human liver microsomes: qHTS cell viability counter screen (AID 1963579). Further: nearly all actives have a fitted effect of over 45% in size. Further: potency means the concentration at half of the fitted maximal effect. The method, boiled down: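 p53RE-bla cells, 4,000/well, dosed 5 hours after plating, with human liver microsomes (0.5 mg/mL final) plus NADPH (0.5 mg/mL final), 16 hours at 37 C. Viability read as CellTiter-Glo luminescence after 30 min at room temperature.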

Test [9] is described as follows: p53 small molecule agonists, cell-based qHTS assay with rat liver microsomes: qHTS cell viability counter screen (AID 1963580). Further: nearly all actives have a fitted effect of over 45% in size. Further: potency means the concentration at half of the fitted maximal effect. The method, boiled down: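 Cytotoxicity counter screen: intracellular ATP measured by CellTiter-Glo luminescence in the same wells as the beta-lactamase reporter read, on HCT-116 p53RE-bla cells exposed 16 h at 37 C to compounds with rat liver microsomes and NADPH, each 0.5 mg/mL final.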

A short description of test [10]: p53 small molecule agonists, cell-based qHTS assay: qHTS cell viability counter screen (AID 1963581). Further: nearly all actives have a fitted effect of over 45% in size. Further: potency means the concentration at half of the fitted maximal effect. The essentials: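 qHTS counter screen: 16 h compound exposure at 37 C of p53RE-bla HCT-116 cells (4,000 per well, seeded 5 h prior), cell viability by ATP luminescence.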
Test [11] is described as follows: p53 small molecule agonists, cell-based qHTS assay (AID 1963582; active means well fitted activation curve with a large enough effect in the signal ratio in the repeat runs, not every such curve was filed as active; the % refers to the signal ratio). The essentials:
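Measured: fluorescence from cleaved LiveBLAzer substrate. System: p53RE-bla cells, 16 h compound treatment at 37 C, 2 h substrate step at room temperature.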

Test [12] deals with 5-hydroxytryptamine receptor 2A (Homo sapiens) (UniProt P28223). Briefly: 5-hydroxytryptamine receptor 2A (HTR2A) small molecule agonists, cell-based qHTS assay (AID 1963587). Further: nearly all actives have a fitted effect of over 30% in size. Further: potency means the concentration at half of the fitted maximal effect. The method, boiled down: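 CHO cells stably expressing human HTR2A, plated 18 h, loaded with calcium dye 1 h at 37 C. Agonist mode: compounds added and intracellular calcium fluorescence recorded kinetically for 2 min at 1 sec intervals.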

The target of test [13] is Muscarinic acetylcholine receptor M1 (Homo sapiens) (UniProt P11229). Briefly: Cholinergic receptor muscarinic 1 (CHRM1) small molecule antagonists, cell-based qHTS assay (AID 1963588). Further: nearly all actives have a fitted effect of over 40% in size. Further: potency means the concentration at half of the fitted maximal effect. The essentials: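 Compounds were tested at 15 concentrations in three independent runs. Dye-loaded CHRM1-CHO cells were exposed 5 min at room temperature before stimulation by acetylcholine added at 50nM. Intracellular calcium was read kinetically on FDSS for 3 min.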

Test [14] can be described thus: cAMP Responsive Elements (CRE) small molecule agonists, cell-based qHTS assay (AID 1963590). The method, boiled down: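 Test agents in DMSO were incubated 3 h at 37 C/5% CO2 with CRE-bla HEK 293T cells seeded 18 h earlier; LiveBLAzer B/G FRET substrate was added and read after 2 h at room temperature.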
The nature of test [15]: cAMP Responsive Elements (CRE) small molecule antagonists, cell-based qHTS assay (AID 1963591; active means well fitted inhibition curve with a large enough effect in the signal ratio in the repeat runs, not every such curve was filed as active; the % refers to the signal ratio). The essentials:
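Reporter line CRE-bla HEK 293T in dialyzed-FBS DMEM; cells preincubated 18 h, treated 3 h with compound plus NKH477 (0.25 uM final); LiveBLAzer FRET, 2 h RT.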

Test [16] addresses Beta-2 adrenergic receptor (Homo sapiens) (UniProt P07550). Briefly: Adrenergic beta2 receptor (ADRB2) small molecule antagonists, cell-based qHTS assay (AID 1963592). Further: nearly all actives have a fitted effect of over 50% in size. Further: potency means the concentration at half of the fitted maximal effect. The method, boiled down:
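Assay format: CHO-ADRB2 cells, 18-20hr seeding at 37C/5% CO2, then compound plus 1nM isoproterenol agonist mix for 0.5hr RT. Homogeneous time-resolved fluorescence cAMP detection after 1hr, expressed as 665/615 nm ratio.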

Test [17] concerns the target D(2) dopamine receptor (Homo sapiens) (UniProt P14416). The test is described as follows: Dopamine D2 receptor (DRD2) small molecule antagonists, cell-based qHTS assay (AID 1963595; active means well fitted inhibition curve with a large enough effect in the signal ratio in the repeat runs, with a control signal flat; the % refers to the signal ratio; further: potency means the concentration at half of the fitted maximal effect). The method, boiled down: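 Cells were plated and grown for 24 h at 37 °C. Ro20-1724 (0.1 mM final) went in first, then compound for 10 min. NKH477 (200 nM) with quinpirole (12 nM) followed for 30 min at RT, then HTRF detection reagents for 1 h.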

Test [18] addresses 5-hydroxytryptamine receptor 2A (Homo sapiens) (UniProt P28223). The test is described as follows: 5-hydroxytryptamine receptor 2A (HTR2A) small molecule antagonists, cell-based qHTS assay (AID 1963586). Further: nearly all actives have a fitted effect of over 45% in size. Further: potency means the concentration at half of the fitted maximal effect. The essentials: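 CHO cells stably expressing human HTR2A were plated for 18 h at 37 C, then loaded with calcium dye for 1 h. Compounds were preincubated 5 min at room temperature before DOI (4 nM solution) was added. Kinetic fluorescence was read for 3 min.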

Test [19] has as its target Muscarinic acetylcholine receptor M1 (Homo sapiens) (UniProt P11229). The test is described as follows: Cholinergic receptor muscarinic 1 (CHRM1) small molecule agonists, cell-based qHTS assay (AID 1963589). Further: nearly all actives have a fitted effect of over 35% in size. Further: potency means the concentration at half of the fitted maximal effect. The method, boiled down: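 Kinetic fluorescence (1 s intervals) of calcium-sensitive dye in human M1 CHO cells after compound addition; cells pre-incubated 18 h at 37 C/5% CO2 and dye-loaded 1 h.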

Test [20] deals with D(2) dopamine receptor (Homo sapiens) (UniProt P14416). Briefly: Dopamine D2 receptor (DRD2) small molecule agonists, cell-based qHTS assay (AID 1963594). Further: nearly all actives have a fitted effect of over 35% in size. The essentials:
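HEK293 cells stably expressing human DRD2, pre-treated with PDE inhibitor Ro20-1724 (0.1 mM final) and compound 10 min at room temperature, then stimulated with NKH477 (200nM […]) for 30 min. cAMP read by HTRF (665/620 nm).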

The structures appear in SMILES notation. Values without a mark were called inactive. Results filed as inconclusive are left out. Activity calls are given as the source filed them. Unless noted, the call rests on the fitted dose curve.

Sequence of Muscarinic acetylcholine receptor M1 (Homo sapiens) (P11229 whole entry, looked up): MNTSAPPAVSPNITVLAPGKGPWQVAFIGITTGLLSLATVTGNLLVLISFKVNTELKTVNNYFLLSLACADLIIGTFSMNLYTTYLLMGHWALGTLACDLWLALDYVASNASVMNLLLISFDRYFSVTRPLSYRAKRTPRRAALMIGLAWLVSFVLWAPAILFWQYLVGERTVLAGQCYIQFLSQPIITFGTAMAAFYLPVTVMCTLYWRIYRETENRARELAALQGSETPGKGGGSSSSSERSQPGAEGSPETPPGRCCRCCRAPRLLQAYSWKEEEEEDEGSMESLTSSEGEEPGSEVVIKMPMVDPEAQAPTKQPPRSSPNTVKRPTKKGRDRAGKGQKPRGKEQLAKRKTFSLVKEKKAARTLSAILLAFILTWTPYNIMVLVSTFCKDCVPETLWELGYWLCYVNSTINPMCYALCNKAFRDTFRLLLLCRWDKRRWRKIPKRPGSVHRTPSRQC
Sequence of Gonadotropin-releasing hormone receptor (Homo sapiens) (P30968 whole entry, looked up): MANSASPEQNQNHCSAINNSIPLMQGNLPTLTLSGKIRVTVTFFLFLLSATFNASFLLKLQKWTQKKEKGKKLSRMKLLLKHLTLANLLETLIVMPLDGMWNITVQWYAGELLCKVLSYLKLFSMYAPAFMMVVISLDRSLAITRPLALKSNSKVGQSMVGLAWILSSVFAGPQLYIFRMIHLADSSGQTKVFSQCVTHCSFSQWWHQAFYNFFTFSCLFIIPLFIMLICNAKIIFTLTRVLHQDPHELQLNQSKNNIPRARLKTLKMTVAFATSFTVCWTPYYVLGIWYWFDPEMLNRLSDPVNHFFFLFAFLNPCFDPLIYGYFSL
Sequence of KiSS-1 receptor (Homo sapiens) (Q969F8 whole entry, looked up): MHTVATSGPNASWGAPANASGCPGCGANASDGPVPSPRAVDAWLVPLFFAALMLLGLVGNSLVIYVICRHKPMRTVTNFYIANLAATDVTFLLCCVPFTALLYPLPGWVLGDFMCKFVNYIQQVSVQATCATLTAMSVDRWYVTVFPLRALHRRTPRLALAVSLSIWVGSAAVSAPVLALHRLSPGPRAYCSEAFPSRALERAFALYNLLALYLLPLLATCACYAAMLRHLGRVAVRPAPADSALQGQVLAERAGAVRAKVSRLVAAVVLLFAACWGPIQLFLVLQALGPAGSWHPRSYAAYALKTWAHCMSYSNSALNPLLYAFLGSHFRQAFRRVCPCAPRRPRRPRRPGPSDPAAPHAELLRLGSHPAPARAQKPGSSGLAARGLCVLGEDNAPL
Sequence of D(2) dopamine receptor (Homo sapiens) (P14416 whole entry, looked up): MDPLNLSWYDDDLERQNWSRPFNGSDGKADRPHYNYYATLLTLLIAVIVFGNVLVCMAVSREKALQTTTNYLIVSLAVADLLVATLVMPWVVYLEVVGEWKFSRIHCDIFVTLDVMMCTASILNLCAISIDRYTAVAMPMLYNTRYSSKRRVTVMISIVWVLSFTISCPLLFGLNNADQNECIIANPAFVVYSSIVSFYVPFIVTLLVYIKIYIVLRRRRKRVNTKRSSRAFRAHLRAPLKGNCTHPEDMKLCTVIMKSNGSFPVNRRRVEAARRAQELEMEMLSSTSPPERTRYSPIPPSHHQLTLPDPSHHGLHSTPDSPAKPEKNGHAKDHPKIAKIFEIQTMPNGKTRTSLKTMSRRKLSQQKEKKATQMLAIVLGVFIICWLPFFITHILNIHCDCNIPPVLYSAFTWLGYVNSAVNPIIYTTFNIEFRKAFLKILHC
Sequence of 5-hydroxytryptamine receptor 2A (Homo sapiens) (P28223 whole entry, looked up): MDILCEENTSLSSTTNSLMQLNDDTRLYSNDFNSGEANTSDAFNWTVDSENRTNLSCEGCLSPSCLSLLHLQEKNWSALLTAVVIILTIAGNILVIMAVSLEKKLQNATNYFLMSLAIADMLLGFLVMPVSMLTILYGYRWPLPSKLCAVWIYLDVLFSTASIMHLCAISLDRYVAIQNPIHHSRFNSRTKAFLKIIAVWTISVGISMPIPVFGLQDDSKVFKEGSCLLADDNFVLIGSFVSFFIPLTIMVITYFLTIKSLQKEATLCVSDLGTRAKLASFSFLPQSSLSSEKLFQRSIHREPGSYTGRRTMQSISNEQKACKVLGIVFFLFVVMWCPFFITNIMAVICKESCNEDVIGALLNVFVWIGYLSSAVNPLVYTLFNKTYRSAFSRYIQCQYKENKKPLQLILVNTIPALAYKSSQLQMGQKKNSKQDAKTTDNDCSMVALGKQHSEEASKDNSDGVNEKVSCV
Sequence of Beta-2 adrenergic receptor (Homo sapiens) (P07550 whole entry, looked up): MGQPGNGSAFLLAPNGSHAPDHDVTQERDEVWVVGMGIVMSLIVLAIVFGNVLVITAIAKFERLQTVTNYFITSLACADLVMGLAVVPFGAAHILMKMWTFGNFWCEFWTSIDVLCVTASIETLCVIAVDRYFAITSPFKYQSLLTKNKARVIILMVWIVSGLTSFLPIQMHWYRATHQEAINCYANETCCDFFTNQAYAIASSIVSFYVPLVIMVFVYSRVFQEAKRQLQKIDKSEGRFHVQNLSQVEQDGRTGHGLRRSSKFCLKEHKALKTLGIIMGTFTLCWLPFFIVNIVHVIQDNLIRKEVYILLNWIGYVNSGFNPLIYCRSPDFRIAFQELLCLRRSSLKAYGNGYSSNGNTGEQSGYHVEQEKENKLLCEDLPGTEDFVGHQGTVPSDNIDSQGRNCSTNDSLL

Turning to `CCN(CC)CCOC(=O)C(C)(c1ccccc1)c1ccccc1`, the Potency result in [1], in test [2], in [3], in test [4], in test [5] and in test [6] was “inactive” in each case. The Potency result in test [7], in test [8], in test [9], in [10], in test [11] and in [12] was “inactive” in each case. Besides, the Potency result in test [14], in test [15], in [16] and in test [17] was “inactive” each time. In addition, the Potency in test [13] was 0.013 µM (active).

As for `C=C(C)C(=O)[O][Sn]([CH2]CCC)([CH2]CCC)[CH2]CCC`, the Potency in test [1] is 0.306 µM (active); in [2], 0.433 µM (active); in test [3], 15.5 µM (active); in [4], 11 µM (active); in [5] it was 34.7 µM (active); in test [8], 14.5 µM (active). The Potency in test [9] is 3.24 µM (active); in [10] it was 3.63 µM (active); in test [18] it was 1.88 µM (active); in test [12], 9.77 µM (active); in test [19], 9.77 µM (active); in test [16] it was 1.09 µM (active). The Potency in test [17] was 2.43 µM (active). In addition, the Potency entry in test [6] and in test [7] was “inactive” each time.

Regarding `O=S1(=O)OC(c2cc(Br)c(O)c(Br)c2)(c2cc(Br)c(O)c(Br)c2)c2ccccc21`, the Potency in test [1] was 14.1 µM (active); in [8] it was 21 µM (active); in test [9], 18.7 µM (active); in [10], 18.7 µM (active). Besides, the Potency result in [2], in test [3], in test [4], in test [5], in [6] and in [7] was “inactive” throughout. For the same molecule, the Potency entry in test [18], in test [12], in test [13], in test [19], in test [14] and in [15] was “inactive” throughout.

For the molecule `CC/C(=N\OC/C=C/Cl)C1=C(O)CC(C2CCOCC2)CC1=O` (stereo not given), the Potency result in [1], in test [2], in test [3], in test [4], in test [5] and in test [6] was “inactive” throughout. Further, the Potency result in test [7], in test [8], in [9], in test [10], in test [11] and in [12] was “inactive” each time. Further, the Potency result in test [13], in [19], in [16], in test [20] and in [17] was “inactive” throughout.

Regarding `COc1ccc2c(C(=O)c3ccc(Cl)cc3)c(C)n(CC(=O)O)c2c1`, the Potency entry in [1], in [2], in [3], in test [4], in test [5] and in test [6] was “inactive” in each case. Also, the Potency result in test [7], in [8], in test [9], in test [10], in test [11] and in [12] was “inactive” each time. In addition, the Potency entry in test [19], in test [14], in [15], in test [16] and in test [17] was “inactive” throughout.

Consider `O=C(O)c1cc(I)cc(I)c1I`, for which the Potency result in test [1], in test [2], in test [3], in [4], in test [5] and in test [6] was “inactive” throughout. Also, the Potency result in [7], in test [8], in [9], in test [10], in test [18] and in [12] was “inactive” throughout. For the same molecule, the Potency result in test [13], in test [19], in [16], in [20] and in test [17] was “inactive” each time.

For `COc1ccc(CN2CCNCC2)c(OC)c1OC`, the Potency entry in test [1], in test [2], in test [3], in test [4], in test [5] and in [6] was “inactive” throughout. In addition, the Potency result in test [7], in test [8], in test [9], in test [10], in [11] and in test [14] was “inactive” each time. The Potency result in [15], in test [16], in test [20] and in test [17] was “inactive” each time.

(Values after PubChem BioAssay (Tox21).)
